# Bioassay records as filed in PubChem BioAssay.
# hgDAF12 agonist: H. glycines DAF-12 receptor agonists, primary screen, cell-based, luminescence, HEK293, GAL4 fusion, UAS-luciferase; activation, % at 6.8 µM; 370,000 tested, 1.8% active; HEK293 GAL4-hgDAF12 UAS-luciferase reporter, agonist luminescence; normalized to butyrate control; Nuclear hormone receptor DAF-12 (Heterodera glycines), GAL4 fusion; AID 687014, 2013;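 active means activation above a cutoff set at the mean of all screened compounds plus 3 SD, cut at about 10% in these data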;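 further: 0% = DMSO wells and 100% = sodium butyrate wells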
# APP 5'UTR act: activators of APP 5'UTR luciferase reporter, primary screen, SH-SY5Y cells | activation, % at 2 µM | SH-SY5Y APP 5'UTR luciferase reporter, luminescence; zero percent = DMSO vehicle wells | 190,000 tested, 1% active;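 active means activation above a set limit, based on mean plus 3 SD of controls, cut at about 140% in these data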
# ssDAF-12 act: S. stercoralis DAF-12 nuclear receptor activators, primary screen, cell-based, luminescence, HEK293, GRIP1 co-expression, lit1-tk-luc; Nuclear hormone receptor DAF-12 (Strongyloides stercoralis); HEK293 ssDAF-12/GRIP1 lit1-tk-luc reporter; % of 3 µM dafachronic acid response; activation, % at 6.8 µM; 370,000 tested, 1% active; AID 652126, 2013;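 active means activation above the mean over all tested compounds plus 3 SD, cut at about 0.9% in these data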;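 further: 0% = DMSO-only wells and 100% = 3 µM delta7-dafachronic acid wells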
# NF-kB expr up: activators of NF-kB expression in neurons, primary screen, cell-based, HTS; human neuronal cells, NF-kB reporter expression; stronger effect = higher value; fold change at 12.5 µM; 190,000 tested, 1.6% active; in the data active means fold change above about 3.3
# hcDAF-12 act: H. contortus DAF-12 nuclear receptor activators, primary screen, cell-based, luminescence, HEK293, lit1-tk-luc reporter. 370,000 tested, 1.4% active. activation, % at 6.8 µM. HEK293 hcDAF-12 lit1-tk-luc reporter; 0% DMSO, 100% Δ7-dafachronic acid;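 active means activation above the mean of all tested compounds plus 3 SD, cut at about 5.5% in these data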;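 further: 100% = response to 3 µM Δ7-dafachronic acid high control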
# LXRb hcDAF ctr: LXR agonists, Gal4 luciferase reporter, confirmation, counter-screen for hcDAF-12 agonist project, cell-based, luminescence, HEK293, H. contortus campaign; shares compounds with hcDAF-12 act; HEK293 Gal4-LXR tk-luc reporter, 24 h; normalized: DMSO 0%, positive control 100%; activation, % at 6.8 µM; 3,400 tested, under 10 active;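 active means mean percent activation of the reporter above a cutoff set as the average over tested compounds plus their standard deviation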
# Target sequence (P55055 whole entry, looked up, the tested form may be a part): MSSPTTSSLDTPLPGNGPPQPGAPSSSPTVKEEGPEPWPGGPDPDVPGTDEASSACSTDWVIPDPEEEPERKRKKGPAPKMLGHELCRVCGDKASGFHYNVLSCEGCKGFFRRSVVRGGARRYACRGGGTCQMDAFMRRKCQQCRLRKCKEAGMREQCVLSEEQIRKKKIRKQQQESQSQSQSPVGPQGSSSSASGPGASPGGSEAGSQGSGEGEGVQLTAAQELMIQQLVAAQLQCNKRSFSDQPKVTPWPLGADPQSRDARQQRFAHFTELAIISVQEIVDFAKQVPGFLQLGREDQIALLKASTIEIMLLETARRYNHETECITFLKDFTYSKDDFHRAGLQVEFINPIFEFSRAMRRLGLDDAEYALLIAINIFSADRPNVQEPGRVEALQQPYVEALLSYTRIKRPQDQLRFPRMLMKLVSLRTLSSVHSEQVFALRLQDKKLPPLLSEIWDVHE
# hcDAF12 ag: H. contortus DAF-12 receptor agonists, confirmation, cell-based, luminescence, HEK293, lit1-tk-luc, triplicate | activation, % at 6.8 µM | AID 743032, 2013 | shares compounds with hcDAF-12 act | HEK293 hcDAF-12 lit1-tk-luc reporter; % of Δ7-dafachronic acid response | 3,400 tested, 61% active;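 active means mean activation across triplicate tests above the threshold derived from the earlier primary screen, cut at about 5.5% in these data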;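 further: 0% = DMSO only wells and 100% = 3 µM Δ7-dafachronic acid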
# hgDAF12 conf: H. glycines DAF-12 receptor agonists, confirmation, cell-based, luminescence, HEK293, GAL4-LBD fusion | AID 743050, 2013 | 3,300 tested, 80% active | shares compounds with hgDAF12 agonist | HEK293 GAL4-hgDAF12 luciferase reporter, agonist mode; percent of butyrate response | activation, % at 6.8 µM;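 active means mean activation over triplicate wells above the hit cutoff derived from the earlier primary screen, cut at about 11% in these data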;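 further: 0% = DMSO low control and 100% = 2 mM sodium butyrate high control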
# LXR ag 2: LXR agonists, Gal4 luciferase reporter, confirmation, counter-screen for hgDAF-12 agonist project, cell-based, luminescence, HEK293, H. glycines campaign. activation, % at 6.8 µM. 24 h. shares compounds with hgDAF12 agonist. 3,300 tested, under 10 active;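 active means mean activation of the triplicate above a set limit carried over from the primary screen, none filed active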
# The depositor's hits bear a star; . = no result shown. Rows were chosen to be rich in hits. Some 3.4% of all compounds tested hit in one or more screens of this group.
SMILES,hgDAF12 agonist,APP 5'UTR act,ssDAF-12 act,NF-kB expr up,hcDAF-12 act,LXRb hcDAF ctr,hcDAF12 ag,hgDAF12 conf,LXR ag 2
Fc1ccc(Nc2nc(-c3cccnc3)cs2)cc1,17*,106,1.1*,3.6*,10*,1,10*,20*,1
Cc1ccc(Nc2nc3ccccc3s2)cc1,26*,115,2.4*,1.3,9.7*,2,7.9*,24*,1
Cc1ccc(-n2nc(CC#N)c(C#N)c2N)cc1,2,20,0,0.9,2,.,.,.,.
CCN(CC)C(=O)CNc1nnnn1-c1ccccc1,2,.,0,.,1,.,.,.,.
N=NC(=O)c1ccccc1Nc1c(O)[nH]c2ccccc12,15*,.,2.3*,.,13*,1,14*,16*,1
CCN(CC)C(=O)c1ccc(C(CCOC(=O)Oc2ccccc2)c2ccc(OC)cc2)cc1 (configuration not stated),0,.,-1,.,0,.,.,.,.
O=C(O)c1ccccc1C(=O)Nc1ccccc1NC(=O)c1ccccc1C(=O)O,15*,.,0,.,7.0*,0,0,13*,1
O=C(NN=C1CCCC1)c1cccs1,22*,88,1,1.1,7.0*,0,1,4,0
Cc1ccc(S(=O)(=O)NCC(=O)N2CCN(c3ccccn3)CC2)cc1C,2,.,-1,.,1,.,.,.,.
COC(=O)C1CN(CC(C)C)CCS(=O)(=O)N1Cc1ccc(C(F)(F)F)cc1 (configuration not stated),-6,.,-1,.,-2,.,.,.,.
Cc1nc2ccc(-c3nc4ccccc4[nH]3)cc2[nH]1,19*,155*,0,3.5*,8.3*,1,8.1*,19*,1
Cc1cccc(-c2cccc3c4c([nH]c23)[C@@H]2C[C@H](N(C)C(=O)c3ccccc3C)[C@H]([C@H](C)O)CN2CC4)c1,0,.,-2,.,-1,.,.,.,.
CCOC(=O)[C@@]12CN(C(=O)OC(C)(C)C)CC=C1N(Cc1ccc(OC)cc1)C(=O)[C@H]2CC(=O)N1CCC(c2ccccc2)CC1,-5,.,-2,.,-3,.,.,.,.
COc1ccc(C(=O)O/N=C2\CCS(=O)(=O)c3sccc32)cc1,-2,14,-1,1.9,0,.,.,.,.
CCC1=Nc2ccccc2NC2=C1C(=O)CCC2,14*,10,2.6*,0.99,15*,0,7.9*,10,0
CCOC(=O)c1sc(NC(=O)Nc2ccccc2Cl)cc1C,20*,220*,1.1*,4.2*,15*,2,6.1*,24*,1
O=C(/C=C/c1ccccc1[N+](=O)[O-])NCc1ccc(Cl)cc1,0,4,-2,1.2,3,.,.,.,.
O=C(NC(=S)Nc1cc([N+](=O)[O-])ccc1O)c1ccc2c(c1)OCO2,16*,.,0,.,9.2*,2,9.7*,18*,1
CC(=O)Nc1ccc(N/C=C/C(=O)c2ccco2)cc1,4,50,-1,2.4,0,.,.,.,.
CC(=O)Nc1c(-c2ccc3ccccc3c2)nc2ccccn12,9,.,1.9*,.,7.6*,1,7.3*,.,.
Cc1cc(-c2csc(Nc3ccccn3)n2)ccc1F,17*,.,1.7*,.,15*,2,12*,19*,1
CCCC[C@H](C(=O)N(C)c1ccccc1)[C@@H](O)c1ccc(C(C)=O)cc1,0,.,-1,.,-4,.,.,.,.
O=C(COc1ccccc1)N1CCc2ccccc21,14*,78,-1,2.4,8.5*,1,6.4*,12*,1
Cc1cccc(-n2ncc3c(NCc4cccnc4)ncnc32)c1,13*,.,-1,.,-1,.,.,12*,0
CCc1nnc(NC(=O)c2ccc3ncsc3c2)s1,5,.,-1,.,0,.,.,.,.
SMILES,hgDAF12 agonist,APP 5'UTR act,ssDAF-12 act,NF-kB expr up,hcDAF-12 act,LXRb hcDAF ctr,hcDAF12 ag,hgDAF12 conf,LXR ag 2
CCNC(=S)N/N=C(\C)c1ccc(N2CCOCC2)cc1,1,-5,-2,1.3,0,.,.,.,.
C=CCN(C(=O)[C@@H](CCCC)[C@@H](O)c1ccc2ccccc2c1)c1ccccc1,2,.,-1,.,2,.,.,.,.
COc1cc(NC(=O)C(OC(=O)CNC(=O)c2ccccc2)c2ccccc2)cc(C(F)(F)F)c1 (configuration not stated),4,.,-2,.,-3,.,.,.,.
Cc1cccc(NC(=O)N2CCC(N(C)CCC(C)C)CC2)c1,-1,.,-2,.,-2,.,.,.,.
Cc1ccc2nc(-c3ccc(F)cc3)c(Cc3ccccn3)n2c1,14*,.,0,.,8.6*,0,1,11*,1
O=C(Nc1nccs1)c1csc2c1CCCC2,14*,42,0,1.9,7.2*,0,4,10,0
O=C1CC(c2ccc3ccccc3c2)N=C2N(Cc3ccc4c(c3)OCO4)C/C(=C/c3ccccc3)N12 (configuration not stated),0,.,-2,.,1,.,.,.,.
O=C(Nc1ccon1)c1ccc(OC2CCCC2)cc1,14*,93,0,4.5*,7.2*,1,5,14*,1
Clc1ccc(Cn2cnc3ccccc32)cc1,-3,8,-2,.,-3,.,.,.,.
Cc1ccc(NC2=C(Cl)C(=O)c3ccccc3C2=O)cc1,9,-96,1.3*,0.83,7.4*,0,5.9*,.,.
